Results reported in article PMC5540273 (PLoS ONE, 2017).

How the values were obtained:
Conditions in all cases: concentration: 1 μM, replicates: in singlicate; n = 1
IKK-alpha = tested on: T1, IKK-alpha
T1 construct: gene CHUK

IKK-beta = tested on: T2, IKK-beta
T2 construct: gene IKBKB

IKK-epsilon = tested on: T3, IKK-epsilon
T3 construct: gene IKBKE

INSRR = tested on: INSRR
INSR = tested on: INSR
IRAK1 = tested on: IRAK1
IRAK3 = tested on: IRAK3
IRAK4 = tested on: IRAK4
ITK = tested on: ITK
[1] = tested on: JAK1(JH1domain-catalytic)
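Also: KINOMEscan kinase panel screen.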

Compound	%Inh (IKK-alpha) [%]	%Inh (IKK-beta) [%]	%Inh (IKK-epsilon) [%]	%Inh (INSRR) [%]	%Inh (INSR) [%]	%Inh (IRAK1) [%]	%Inh (IRAK3) [%]	%Inh (IRAK4) [%]	%Inh (ITK) [%]	%Inh [1] [%]
COc1cccc2c(-c3ccncc3)c(-c3ccc(F)cc3)nn12 [GW468513]	0	14	3	9	11	28	24	7	8	0
Cn1cc(-c2ccc3c(c2)CCN3C(=O)Cc2cc(F)cc(C(F)(F)F)c2)c2c(N)ncnc21 [GSK2635225]	0	0	75	0	31	8	0	0	5	9
CCOc1nccc(-c2c(-c3ccc(F)cc3)ncn2C2CCNCC2)n1 [SB-249175]	0	0	6	4	10	45	11	6	0	29
CNc1nccc(-c2ccc3c(N)n[nH]c3c2)n1 [GSK2206003]	90	81	17	0	11	49	49	0	24	0
Nc1ncc(-c2ccc3nccc(-c4ccncc4)c3c2)cc1S(=O)(=O)N1CCCCC1 [GSK1693850]	0	0	12	0	0	39	86	10	12	10
Cc1cc(-c2c(-c3ccc(F)cc3)ncn2CCCN2CCOCC2)nc(N)n1 [SB-222517]	0	0	0	26	8	0	0	0	6	0
CC(C)c1nc(-c2cccc(NS(=O)(=O)c3c(F)cccc3F)c2)c(-c2ccnc(Nc3ccc(N4CCOCC4)nc3)n2)s1.Cl [GSK1723980]	0	0	39	0	0	0	1	6	95.7	0
COc1ccc(C)c(Nc2ccnc(Nc3ccc(-c4cnc[nH]4)cc3)n2)c1.Cl [GW784041]	0	0	0	0	0	0	35	0	18	100
COc1cc(Nc2ccnc3cc(-c4ccncc4)ccc23)cc(OC)c1OC.Cl [GW494610]	23	13	0	13	8	24	0	10	0	33
CN(c1ccc(NC(=O)Nc2cccc(Cl)c2)cc1)c1ccnc(N)n1.Cl [GW830707]	0	0	8	3	0	0	31	0	0	0
O=C(Nc1n[nH]c2cc(-c3cccs3)ccc12)C1CC1 [SB-731284]	57	73	0	0	40	35	9	45	0	0
Cc1cccc(Nc2nc(NCCN)ncc2C(N)=O)c1 [GSK1292139]	28	16	0	0	22	61	0	60	8	27
Cl.O=C(Nc1ccc(Oc2ccc3[nH]c(NC(=O)c4ccco4)nc3c2)cc1)Nc1cc(C(F)(F)F)ccc1F [GW683134]	85	49	0	55	52	20	0	23	8	91.2
COC(=O)Nc1nc2ccc(Oc3ccc(NC(=O)Nc4cc(C(F)(F)F)ccc4F)cc3)cc2[nH]1.Cl [GW654607]	72	36	17	0	0	21	6	3	0	69
O=C(Nc1n[nH]c2nc(-c3cccc(O)c3)ccc12)C1CC1 [SB-711805]	0	0	0	0	0	0	0	0	0	0
COc1ccc(C2=C(Nc3cccc(O)c3)C(=O)NC2=O)cc1 [SB-390766]	26	44	0	0	2	60	0	45	7	58
Cc1nn2c(=O)cc(N3CCO[C@H](C)C3)nc2n1Cc1cccc(Cl)c1Cl [GSK2373693]	36	81	0	0	4	78	0	25	15	9
O=C(Nc1n[nH]c2nc(-c3ccccc3)ccc12)C1CC1 [SB-708999]	94	66	37	0	0	24	10	14	4	0
Cc1ccccc1CC(=O)N1CCc2cc(-c3cn(C)c4ncnc(N)c34)ccc21 [GSK2603346]	12	28	49	8	0	0	0	6	20	5
COc1cccc(CC(=O)N2CCc3cc(-c4cn(C)c5ncnc(N)c45)ccc32)c1 [GSK2608899]	0	60	75	13	9	0	14	0	12	8
Cc1ccc(O)cc1Nc1ccnc2cc(-c3ccc(CN4CCCCC4)o3)ccc12 [GW557777]	0	0	0	4	0	0	0	0	56	1
COC(=O)Nc1nc2ccc(Oc3ccc(CC(=O)Nc4cc(C(F)(F)F)ccc4F)cc3)cc2[nH]1 [GW680903]	7	1	0	0	0	26	0	14	14	6

Compound	%Inh (IKK-alpha) [%]	%Inh (IKK-beta) [%]	%Inh (IKK-epsilon) [%]	%Inh (INSRR) [%]	%Inh (INSR) [%]	%Inh (IRAK1) [%]	%Inh (IRAK3) [%]	%Inh (IRAK4) [%]	%Inh (ITK) [%]	%Inh [1] [%]
COC(=O)Nc1nc2cc(Oc3ccc(NC(=O)Nc4cccc(SC)c4)cc3)ccc2[nH]1.Cl [GW697999]	35	0	10	0	0	36	24	12	26	2
Fc1cc(Cl)ccc1Nc1ccnc2cc(-c3ccc(CN4CCOCC4)o3)ccc12 [GW560109]	43	37	0	5	0	33	27	31	1	0
CN(c1ccc2c(c1)nc(NCc1ccccc1)n2C)c1ccnc(Nc2ccc(CS(C)(=O)=O)cc2)n1.Cl [GW811603]	0	0	0	44	10	0	0	0	0	12
N#Cc1cnc2cc(-c3cnc(CNCCN4CCOCC4)s3)ccc2c1Nc1ccc(Oc2ccccc2)cc1 [GW664114]	29	23	43	0	7	49	0	37	21	10
Cc1ccc(Nc2ccnc(Nc3ccc(C)c(F)c3)n2)cc1O.Cl [GW582868]	38	18	0	0	0	42	76	25	9	29
NCCC(NC(=O)c1cc(Br)c(-c2ccnc3[nH]ccc23)s1)c1ccccc1.O=C(O)C(F)(F)F.O=C(O)C(F)(F)F (centres unmarked) [GSK1307810]	52	57	17	0	0	96.8	9	0	7	79
COc1cccc(NC(=O)NCCNc2ccnc(Nc3ccc(F)cc3)n2)c1 [GSK1379879]	0	0	0	0	0	25	14	21	6	23
CN(C)CCNS(=O)(=O)c1ccc(-c2ccnc3[nH]ccc23)cc1 [GSK977620]	85	98.8	2	0	0	55	45	17	54	12
Cc1ccc(-c2ccc3occ(-c4ccc(S(C)=O)cc4)c3c2)nn1 (centres unmarked)	0	0	0	0	0	0	0	5	0	0
Nc1cccc(-c2ccc3c(N)n[nH]c3c2)c1 [GSK2193613]	0	0	11	0	0	10	0	0	10	0
Cl.Cl.NC(CNC(=O)c1cc(Br)c(-c2ccnc3[nH]ccc23)s1)c1ccccc1 (centres unmarked) [GSK1322949]	73	69	18	0	9	90.4	55	11	31	24
CC(C)NCC(Cc1ccccc1)NC(=O)c1cc(Br)c(-c2ccnc3[nH]ccc23)s1.Cl.Cl (centres unmarked) [GSK1383281]	0	23	30	0	0	15	2	12	3	35
CN(C)CCOc1ccc(-c2cc(-c3ccc(Cl)c(O)c3)c(-c3ccncc3)[nH]2)cc1.Cl.Cl [SB-684387]	9	82	30	0	14	16	0	0	0	20
CN1CCN(Cc2ccc(NC(=O)Nc3ccc(N(C)c4ccnc(Nc5ccc(CS(C)(=O)=O)cc5)n4)cc3)cc2)CC1.Cl [GW827654]	29	22	28	0	42	44	66	15	28	61
Cc1ccc(C)c(NC(=O)Nc2ccc(C)c(-c3ccc(C(=O)Nc4ccncc4)cc3)c2)c1 [GSK1398473]	0	8	0	0	0	5	1	19	13	0
O=C(O)C(F)(F)F.O=c1[nH]ccc2nc(N[C@@H]3CCNC3)nc(Nc3ccc4c(c3)S(=O)(=O)CC4)c12 [GSK2181306]	87	60	61	40	58	98.4	0	15	30	89
Cc1ccc(NC(=O)c2ccc(Cl)c(Cl)c2)cc1-c1ccc(C(=O)Nc2ccncc2)cc1 [GSK1398460]	0	10	24	0	0	0	3	7	10	9
c1ccc(Oc2ccc(Nc3ccnc4cc(-c5ccc(CN6CCCCC6)o5)ccc34)cc2)nc1 [GW567143]	12	8	0	5	10	24	0	6	10	0
Cn1cc(-c2ccc3c(c2)CCN3C(=O)Cc2cc(F)cc(F)c2F)c2c(N)ncnc21 [GSK2634140]	0	12	75	0	0	7	6	0	20	1
Cc1cc(-c2ccnc(Nc3cccc(C#N)c3)n2)cc(C)c1O [GSK1440913]	61	67	28	23	0	52	82	11	9	0
COc1cc(Nc2nccc(N3CCC(NC(=O)Nc4ccc5c(c4)OCO5)C3)n2)cc(OC)c1OC (centres unmarked) [GSK1379766]	27	11	29	0	25	80	85	44	10	12
O=C1NC(=O)C(c2ccccc2Cl)=C1Nc1cccc(Cl)c1 [SB-342409]	18	36	0	1	7	28	0	32	14	1
